Compound activity as filed in PubChem BioAssay.
Sampled rows, rich in hits. Any-hit rate of the full collection: about 12%.
BAZ2B inh: blocks human BAZ2B; Q9UIF8; AlphaScreen BAZ2B-H3K14Ac peptide displacement; Potency, µM (top dose mostly 114 µM), actives largely listed as inhibitors; 360,000 tested, 4.4% active; note: nearly all actives have a fitted effect of over 60% in size
Target sequence (Q9UIF8 whole entry, looked up): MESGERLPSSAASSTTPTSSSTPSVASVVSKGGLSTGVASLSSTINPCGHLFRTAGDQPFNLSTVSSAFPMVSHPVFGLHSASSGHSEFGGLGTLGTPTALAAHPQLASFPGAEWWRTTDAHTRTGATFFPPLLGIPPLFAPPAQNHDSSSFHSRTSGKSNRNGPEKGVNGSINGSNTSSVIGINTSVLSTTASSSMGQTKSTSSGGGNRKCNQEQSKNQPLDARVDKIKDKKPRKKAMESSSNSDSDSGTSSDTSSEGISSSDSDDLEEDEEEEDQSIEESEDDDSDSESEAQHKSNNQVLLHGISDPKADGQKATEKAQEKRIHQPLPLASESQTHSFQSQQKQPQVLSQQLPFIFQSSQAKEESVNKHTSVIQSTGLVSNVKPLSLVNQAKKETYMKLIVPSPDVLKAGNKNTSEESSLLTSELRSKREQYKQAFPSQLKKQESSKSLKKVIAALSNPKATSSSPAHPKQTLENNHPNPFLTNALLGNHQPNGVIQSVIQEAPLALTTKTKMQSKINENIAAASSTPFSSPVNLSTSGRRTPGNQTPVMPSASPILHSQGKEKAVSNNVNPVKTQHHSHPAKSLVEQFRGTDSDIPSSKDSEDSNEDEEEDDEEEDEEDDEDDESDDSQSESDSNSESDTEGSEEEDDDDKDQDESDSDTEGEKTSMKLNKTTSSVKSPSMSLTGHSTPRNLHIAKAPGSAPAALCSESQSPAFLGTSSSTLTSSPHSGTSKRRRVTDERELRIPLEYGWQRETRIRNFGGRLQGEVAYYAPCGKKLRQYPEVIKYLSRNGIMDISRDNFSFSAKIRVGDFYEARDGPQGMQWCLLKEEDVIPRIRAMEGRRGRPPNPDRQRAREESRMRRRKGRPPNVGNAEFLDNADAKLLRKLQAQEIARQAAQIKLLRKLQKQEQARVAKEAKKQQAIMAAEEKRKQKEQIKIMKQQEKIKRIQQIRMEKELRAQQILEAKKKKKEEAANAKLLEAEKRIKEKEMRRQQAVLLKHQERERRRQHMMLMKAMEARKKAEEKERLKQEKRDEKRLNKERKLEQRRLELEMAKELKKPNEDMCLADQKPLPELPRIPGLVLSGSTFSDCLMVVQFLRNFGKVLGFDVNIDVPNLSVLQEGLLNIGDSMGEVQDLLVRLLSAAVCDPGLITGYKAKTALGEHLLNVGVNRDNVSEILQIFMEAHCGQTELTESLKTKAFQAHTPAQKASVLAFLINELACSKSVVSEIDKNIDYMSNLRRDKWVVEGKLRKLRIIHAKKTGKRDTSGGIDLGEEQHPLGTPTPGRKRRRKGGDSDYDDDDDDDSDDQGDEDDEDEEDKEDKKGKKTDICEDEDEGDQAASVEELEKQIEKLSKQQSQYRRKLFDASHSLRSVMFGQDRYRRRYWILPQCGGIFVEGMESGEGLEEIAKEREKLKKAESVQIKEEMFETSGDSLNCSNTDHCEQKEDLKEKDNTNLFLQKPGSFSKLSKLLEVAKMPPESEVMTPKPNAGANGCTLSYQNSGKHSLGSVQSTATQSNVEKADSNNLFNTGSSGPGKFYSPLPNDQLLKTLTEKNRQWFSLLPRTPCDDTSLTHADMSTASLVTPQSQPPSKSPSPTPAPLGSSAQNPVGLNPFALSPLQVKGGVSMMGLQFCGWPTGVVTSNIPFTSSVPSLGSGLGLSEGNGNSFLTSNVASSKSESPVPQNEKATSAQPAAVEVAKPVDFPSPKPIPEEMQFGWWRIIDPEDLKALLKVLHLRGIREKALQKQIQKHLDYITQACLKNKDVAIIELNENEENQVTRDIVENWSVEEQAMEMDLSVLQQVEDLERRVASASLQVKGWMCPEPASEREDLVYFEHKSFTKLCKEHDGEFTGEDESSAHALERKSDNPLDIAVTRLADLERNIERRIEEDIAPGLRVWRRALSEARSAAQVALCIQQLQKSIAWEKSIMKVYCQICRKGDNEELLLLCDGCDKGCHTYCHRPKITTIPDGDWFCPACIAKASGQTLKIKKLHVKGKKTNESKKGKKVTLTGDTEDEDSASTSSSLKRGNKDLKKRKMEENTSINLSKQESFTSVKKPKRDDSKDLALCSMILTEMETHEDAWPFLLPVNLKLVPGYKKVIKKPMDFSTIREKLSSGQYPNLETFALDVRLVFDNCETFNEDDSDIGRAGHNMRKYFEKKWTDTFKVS
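Complex of BAZ2B and biotin-H3K14Ac (50 nM apiece) forms over 30 min at RT, then faces library compounds up to 110 uM for another 30 min; AlphaScreen beads added, 20 min dark incubation, luminescence read.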
L3MBTL1 inh: blocks human L3MBTL1; 230,000 tested, 0.66% active; Q9Y468; Potency, µM (top dose mostly 57.1 µM), hits mostly inhibitors; AlphaScreen L3MBTL1–H3K9me1 peptide binding; note: nearly all actives have a fitted effect of over 60% in size
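First, the protein-peptide complex forms for 30 min at room temperature (L3MBTL1 50 nM, biotinylated H3K9me1 peptide 75 nM). Next, compounds are pin-transferred and incubated 30 min. Finally, AlphaScreen beads are added and read after 30 min.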
JMJD2A Tudor: JMJD2A Tudor domain (human) inhibition; 390,000 tested, 4.4% active; AID 504339; AlphaScreen JMJD2A-Tudor / H3K4me3 peptide binding; Potency, µM (doses to about 114 µM), usual class: inhibitors; O75164; note: nearly all actives have a fitted effect of over 50% in size
Sfp PPTase inh: inhibitors of Bacillus subtilis Sfp phosphopantetheinyl transferase. Potency, µM, hits mostly inhibitors. Q9F4F7. Biochemical Sfp PPTase activity, qHTS. AID 1490. 310,000 tested, 3.5% active;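 note: the enzyme is Sfp with the accession as filed and its product quenches rhodamine fluorescence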
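Step 1, compound plus 15 nM Sfp-PPTase, 15 min, room temperature. Step 2, add rhodamine-CoA (5 uM) and BHQ-2-YbbR (12.5 uM). Step 3, read 525/598 nm fluorescence at 0 and 30 min.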
HP1b binding inh: HP1-beta chromodomain-methylated histone interaction inhibition. AlphaScreen HP1-beta / biotin-H3K9me3 peptide binding. Potency, µM (top dose mostly 114 µM), usual class: inhibitors. 390,000 tested, 0.56% active. AID 540317; note: nearly all actives have a fitted effect of over 70% in size
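AlphaScreen: HP1-beta (50 nM) preformed 30 min with biotin-H3(1-18)K9me3 peptide (50 nM) in PBS pH 7.4, 0.01% Tween-20. Compound added for 30 min at RT, then streptavidin donor/nickel chelate acceptor beads (10 ug/mL) for 30 min.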
G9a inh: inhibitors of human histone lysine methyltransferase G9a; G9a H3K9 monomethylation, AlphaScreen, 2 h; Potency, µM (top dose mostly 102 µM), most hits filed as inhibitors; Q96KQ7; 350,000 tested, 8.8% active; note: nearly all actives have a fitted effect of over 75% in size
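Methyltransferase reactions run at room temperature for 2 h (20 nM enzyme, 500 nM biotin-H3K9 peptide, 20 uM SAM) after a 15 min compound preincubation; product detected by AlphaScreen beads and anti-H3K9me1 antibody.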
Numbers stand for hits; i = inactive; ? = inconclusive; nt = not tested or not shown; [ ] = remark or other dose. Calls come from the whole dose curve; as a rule, active = well fitted curve in the direction sought with a large enough effect; inconclusive = small, poorly fitted or top-dose-only effect, or another doubt; inactive = no such curve, though single readings can be large; an effect the other way counts as inactive or inconclusive.

SMILES	BAZ2B inh	L3MBTL1 inh	JMJD2A Tudor	Sfp PPTase inh	HP1b binding inh	G9a inh
COc1ccc(C)cc1NC(=O)CSc1ncc2c(n1)-c1ccc(Cl)cc1N(Cc1ccccc1)S2(=O)=O	50.1µM	nt	i	nt	i	i
CN1C(=O)Cc2cc([S+](=O)([O-])N3CCN([S+](=O)([O-])c4c(F)cccc4F)CC3)ccc21	nt	nt	i	nt	nt	nt
CCOC(=O)C1CCN(C(=O)c2cc3cc4ccc(C)cc4nc3o2)CC1	i	nt	i	i	i	79.4µM
O=C(Nc1ccc(-c2n[nH]c(=S)o2)cc1)c1ccccc1Cl	i	i	i	i	i	1.8µM
CN1C(=O)c2oc3ccc(Br)cc3c(=O)c2C1c1ccncc1 (stereo not given)	i	i	nt	40µM	nt	16µM
COc1ccc(Cc2nnc(N/N=C/c3ccc(O)cc3)[nH]c2=O)cc1OC	7.08µM	17.8µM	25.1µM	i	i	i
CCOC(=O)C1CCN(C(=O)CCNS(=O)(=O)c2ccc3c(c2)CCN3C(=O)CC)CC1	i	nt	i	i	i	i
O=C(CN1C(=O)C2C3C=CC(C3)C2C1=O)OCC(=O)c1ccc(Cl)cc1 (stereo not given)	i	nt	i	i	i	nt
CCOCCCN(Cc1cc2cc(C)cc(C)c2[nH]c1=O)C(=O)N(CC)CC	i	i	i	i	i	i
CCNC(=O)N1c2ccc(OC)cc2C(C)=CC1(C)C	?	i	i	i	i	50µM
COc1ccc(S(=O)(=O)N2CCCOC2CNC(=O)C(=O)NCCCn2ccnc2)cc1OC (stereo not given)	71µM	i	i	i	i	i
O=[N+]([O-])c1cc(-c2n(-c3ccccn3)c3ccccc3[n+]2-c2ccccn2)ccc1Cl	44.7µM	i	i	i	i	50.1µM
Nn1c(-c2ccccc2Cl)nnc1-c1ccccc1Cl	i	i	i	i	i	3.5µM
CCOC(=O)c1[nH]c2cc(OC)c(OC)cc2c1NC(=O)CN1CCN(c2ccc(OC)cc2)C(C)C1 (stereo not given)	44.7µM	nt	nt	i	nt	22.4µM
C=CCn1c(SCC(=O)Nc2ccc3c(c2)OCCO3)nnc1-c1ccccn1	?	i	89.1µM	i	i	i
CC(C)CCNC(=O)C(=O)NCC1OCCCN1S(=O)(=O)c1cccs1 (stereo not given)	i	nt	i	i	i	i
Nc1nonc1C(=O)N/N=C/c1ccc(-c2ccc(Cl)c(C(=O)O)c2)o1	79.4µM	i	i	8.91µM	i	31.6µM
CC(=O)[C@]1(O)CCC2C3C=C(Cl)C4=CC(=O)C5CC5[C@@]4(C)C3CC[C@]21C (stereo not given in full)	nt	nt	nt	i	nt	i[2.33 µM]
CN(C)Cc1nc2ccccc2c(=O)n1Cc1nc(C(C)(C)C)cs1	i	i	i	i	i	?
Cc1cc(N/N=C/c2ccc(O)cc2)nc(NS(=O)(=O)c2ccccc2)n1	79.4µM	31.6µM	56.2µM	i	70.8µM	?
O=C(CSc1nc2c(c(=O)[nH]1)CN(Cc1ccc3c(c1)OCO3)CC2)Nc1ccc(F)cc1	i	nt	i	nt	i	i
COc1ccc(N2CCN(C(=O)c3cc(=O)c4cc(C)c(C)cc4o3)CC2)cc1	i	nt	56.2µM	i	i	i
COc1ccccc1NC(=O)C(=O)Nc1ccc2c(c1)N(C(=O)C1CC1)CCC2	i	i	i	nt	i	i[2.33 µM]
O=C(c1cc2ccccc2cc1O)N1CCCC(C(F)(F)F)C1 (stereo not given)	79µM	nt	i	i	i	nt
O=[N+]([O-])C(/C=C(\Cl)[N+](=O)[O-])=C(N1CCCCC1)N1CCCCC1	i	nt	i	i	i	?
SMILES	BAZ2B inh	L3MBTL1 inh	JMJD2A Tudor	Sfp PPTase inh	HP1b binding inh	G9a inh
N=C1CCC(=N)c2c1c(O)c1ccccc1c2O	14µM	7.1µM	14µM	?	20µM	nt
CCN(CC)S(=O)(=O)c1ccc(NC(=O)CCNC(=O)c2ccco2)cc1	i	nt	i	i	i	?
CCn1c2ccccc2c2cc(/C(C)=N/O)ccc21	i	i	i	i	i	i
O=C(OC1Cc2c(O)cc(O)cc2OC1c1cc(O)c(O)c(O)c1-c1c(C2Oc3cc(O)cc(O)c3CC2OC(=O)c2cc(O)c(O)c(O)c2)cc(O)c(O)c1O)c1cc(O)c(O)c(O)c1 (stereo not given)	nt	nt	nt	44.7µM	nt	nt
CCS(=O)(=O)c1ccc2oc(Nc3cc(Cl)ccc3OC)nc2c1	i	nt	i	i	i	35.5µM
CCOC(=O)c1ccc(N=C2SC(C(=O)NC)CC(=O)N2Cc2ccc(F)cc2)cc1 (stereo not given)	i	nt	i	i	i	i
O=C(O)c1ccc(Nc2nc(-c3cccnc3)cs2)cc1O	i	i	i	?	i	i
COc1ccc(C2=Nn3c(nnc3-c3ccco3)SC2)cc1OC	i	i	i	?	i	i
